Screening results deposited in PubChem BioAssay by The Scripps Research Institute Molecular Screening Center.
SMARCA2 activ – increases SMARCA2 function in MMTV reporter cells; MG213 cells, MMTV-luciferase reporter, dexamethasone, overnight; activation, % at 9.1 µM; hit rate 1% among 370,000; in the data active = activation above about 7.8%
hgDAF-12 ag – agonists of H. glycines DAF-12 nuclear receptor; HEK293 GAL4-hgDAF12 UAS-luciferase reporter, agonist luminescence; normalized to butyrate control; activation, % at 6.8 µM; hit rate 1.8% among 370,000; AID 687014;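 active = activation above a cutoff set at the mean of all screened compounds plus 3 SD, cut at about 10% in these data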
DAX1 inh-1 – inhibits human nuclear receptor DAX1; P51843; HEK293 Gal4-DAX1 luciferase reporter, luminescence; inhibition, % at 6.75 µM; hit rate 0.99% among 340,000;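 active = inhibition above the mean over all tested compounds plus 3 SD, cut at about 4.2% in these data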;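 also: inhibition shows as a rise in luminescence from relieved DAX1 repression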
Target sequence (P51843 207-470 limits assumed): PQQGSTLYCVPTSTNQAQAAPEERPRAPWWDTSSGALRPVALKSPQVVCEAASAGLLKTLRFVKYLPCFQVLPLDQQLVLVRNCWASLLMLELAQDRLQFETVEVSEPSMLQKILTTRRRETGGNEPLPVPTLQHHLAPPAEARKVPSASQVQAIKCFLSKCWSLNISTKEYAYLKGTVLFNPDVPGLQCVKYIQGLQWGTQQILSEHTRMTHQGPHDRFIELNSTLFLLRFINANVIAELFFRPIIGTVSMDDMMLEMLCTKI
hcDAF-12 act – activates DAF-12 receptor from parasite H. contortus. hit rate 1.4% among 370,000. activation, % at 6.8 µM. HEK293 hcDAF-12 lit1-tk-luc reporter, luminescence; 0% DMSO, 100% Δ7-dafachronic acid. AID 652067;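 active = activation above the mean of all tested compounds plus 3 SD, cut at about 5.5% in these data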
DAX1 inh-2 – DAX1 (NR0B1) inhibition, primary screen | hit rate 1.1% among 370,000 | inhibition, % at 6.8 µM | HEK293T StAR-luciferase reporter, SF-1/DAX-1 repression relief | AID 652010;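 active = inhibition above the mean over all tested compounds plus 3 SD, cut at about 3.6% in these data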;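 also: higher inhibition means more luminescence from relief of DAX-1 repression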
ssDAF12 agonist – activates DAF-12 receptor from parasite S. stercoralis; hit rate 1% among 370,000; activation, % at 6.8 µM; HEK293 ssDAF-12/GRIP1 lit1-tk-luc reporter, luminescence; % of 3 µM dafachronic acid response;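 active = activation above the mean over all tested compounds plus 3 SD, cut at about 0.9% in these data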
A number is an active result. This is a sample that favours compounds with a hit; in the whole collection about 4.8% have one here.

For COc1ccc(NC(=O)CSc2ccc3ccccc3c2)cc1S(=O)(=O)N1CCCCC1 the results were SMARCA2 activ inactive, hgDAF-12 ag inactive, DAX1 inh-1 inactive, hcDAF-12 act inactive, DAX1 inh-2 inactive and ssDAF12 agonist inactive.
COc1ccc(OC)c2sc(N3CCCCC3)nc12 was read as SMARCA2 activ inactive, hgDAF-12 ag 11, DAX1 inh-1 inactive, hcDAF-12 act inactive, DAX1 inh-2 inactive and ssDAF12 agonist inactive.
`Cc1ccc(C(=O)N2CCN(C)CC2)cc1[N+](=O)[O-]` gave SMARCA2 activ inactive, hgDAF-12 ag inactive, DAX1 inh-1 4.6, hcDAF-12 act inactive, DAX1 inh-2 inactive and ssDAF12 agonist inactive.
For CN1CCc2c(sc3nc(SCC(N)=O)n(-c4ccc(Cl)cc4)c(=O)c23)C1 the results were SMARCA2 activ inactive, hgDAF-12 ag inactive, DAX1 inh-1 inactive, hcDAF-12 act inactive, DAX1 inh-2 inactive and ssDAF12 agonist inactive.
Cc1ccc(S(=O)(=O)N2CCOCC2)cc1NC(=O)Cn1c(=O)ccn(Cc2ccccc2)c1=O was read as SMARCA2 activ inactive, hgDAF-12 ag inactive, DAX1 inh-1 inactive, hcDAF-12 act inactive, DAX1 inh-2 inactive and ssDAF12 agonist inactive.
For CC(=O)Oc1cccc(C(=O)Nc2ccc(NC(=O)c3cccs3)cc2)c1 the results were SMARCA2 activ inactive, hgDAF-12 ag inactive, DAX1 inh-1 inactive, hcDAF-12 act inactive, DAX1 inh-2 4.5 and ssDAF12 agonist inactive.
`CNc1cnc(-c2ccc(C(=O)N3CCOCC3)cc2)cn1` gave SMARCA2 activ inactive, hgDAF-12 ag inactive, hcDAF-12 act inactive, DAX1 inh-2 inactive and ssDAF12 agonist inactive.
Screening Cc1ccc(-n2nnc(-c3cc4ccccc4nc3Cl)n2)cc1 returned SMARCA2 activ inactive, hgDAF-12 ag inactive, DAX1 inh-1 inactive, hcDAF-12 act inactive, DAX1 inh-2 inactive and ssDAF12 agonist 1.4.
For Cc1ccc(NC(=O)CSc2nnc(-c3cccnc3)o2)c(C)c1 the results were SMARCA2 activ inactive, hgDAF-12 ag inactive, DAX1 inh-1 4.4, hcDAF-12 act inactive, DAX1 inh-2 inactive and ssDAF12 agonist inactive.
`Cc1cc(NC(=O)/C=C\C(=O)O)c([N+](=O)[O-])cc1C` gave SMARCA2 activ inactive, hgDAF-12 ag inactive, DAX1 inh-1 inactive, hcDAF-12 act inactive, DAX1 inh-2 inactive and ssDAF12 agonist inactive.
Screening COc1ccccc1NC(=O)CSc1nnc(-c2ccccc2)o1 returned SMARCA2 activ inactive, hgDAF-12 ag 11, DAX1 inh-1 5.2, hcDAF-12 act inactive, DAX1 inh-2 5.4 and ssDAF12 agonist inactive.
For Fc1cccc2sc(Nc3nnc(-c4ccco4)o3)nc12 the results were SMARCA2 activ inactive, hgDAF-12 ag 13, DAX1 inh-1 inactive, hcDAF-12 act inactive, DAX1 inh-2 inactive and ssDAF12 agonist inactive.
C[C@H](CO)N1C[C@H](C)[C@H](CN(C)Cc2ccncc2)OCc2ccccc2-c2c(n(C)c3ccccc23)C1=O was read as SMARCA2 activ inactive, hgDAF-12 ag inactive, DAX1 inh-1 inactive, hcDAF-12 act inactive, DAX1 inh-2 inactive and ssDAF12 agonist inactive.
`CCc1ccc(NC(=O)COc2coc(CN3CCN(c4ccccc4)CC3)cc2=O)cc1` gave SMARCA2 activ inactive, hgDAF-12 ag inactive, DAX1 inh-1 inactive, hcDAF-12 act inactive, DAX1 inh-2 inactive and ssDAF12 agonist inactive.
For CC(=O)c1c(C)[nH]c(C(=O)Nc2cccnc2)c1C the results were SMARCA2 activ inactive, hgDAF-12 ag inactive, DAX1 inh-1 inactive, hcDAF-12 act inactive, DAX1 inh-2 inactive and ssDAF12 agonist inactive.
`COc1ccc(F)cc1S(=O)(=O)N1CCN(C(=O)c2ccco2)CC1` gave SMARCA2 activ inactive, hgDAF-12 ag inactive, DAX1 inh-1 inactive, hcDAF-12 act inactive, DAX1 inh-2 inactive and ssDAF12 agonist inactive.
Screening COCCCN(Cc1ccco1)C(=O)CSc1nc2ncccc2[nH]1 returned SMARCA2 activ inactive, hgDAF-12 ag inactive, DAX1 inh-1 inactive, hcDAF-12 act inactive, DAX1 inh-2 inactive and ssDAF12 agonist inactive.
Cc1ccc2cc3cc(C(=O)N4CCCCC4C)oc3nc2c1 (stereo not drawn) was read as SMARCA2 activ inactive, hgDAF-12 ag 12.1, DAX1 inh-1 inactive, hcDAF-12 act 5.9, DAX1 inh-2 4.2 and ssDAF12 agonist 1.0.
COC(=O)c1ccc(NC(=S)Nc2ccc(O)cc2)cc1 was read as SMARCA2 activ inactive, hgDAF-12 ag inactive, DAX1 inh-1 inactive, hcDAF-12 act inactive, DAX1 inh-2 inactive and ssDAF12 agonist inactive.
Screening CCN(CC)CCN(C(=O)c1ccc(C(=O)c2ccccc2)cc1)c1nc2cc3c(cc2s1)OCO3 returned SMARCA2 activ inactive, hgDAF-12 ag inactive, DAX1 inh-1 inactive, hcDAF-12 act inactive, DAX1 inh-2 inactive and ssDAF12 agonist inactive.
COc1ccc(OC)c(S(=O)(=O)N2CCC(C(=O)N3CCN(C4CCCCC4)CC3)CC2)c1 was read as SMARCA2 activ inactive, hgDAF-12 ag inactive, hcDAF-12 act inactive, DAX1 inh-2 4.2 and ssDAF12 agonist inactive.
`O=C(O[C@H]1CC[C@@]23CCCN2C(=O)CCC[C@H]3C1)N1CCOCC1` gave hgDAF-12 ag inactive, hcDAF-12 act inactive and ssDAF12 agonist inactive.
CCOc1ccc(N(CC(=O)NC(C)(C)C)S(=O)(=O)c2c(C)noc2C)cc1 was read as SMARCA2 activ inactive, hgDAF-12 ag inactive, DAX1 inh-1 6.8, hcDAF-12 act inactive, DAX1 inh-2 inactive and ssDAF12 agonist inactive.
Screening CSCCC(NC(=O)c1ccco1)C(=O)Nc1ccc(C)cn1 (stereo not drawn) returned SMARCA2 activ inactive, hgDAF-12 ag inactive, DAX1 inh-1 inactive, hcDAF-12 act inactive, DAX1 inh-2 3.8 and ssDAF12 agonist inactive.
`Cc1onc(-c2ccccc2)c1C(=O)Nc1ccc(S(=O)(=O)N2CCOCC2)cc1` gave SMARCA2 activ inactive, hgDAF-12 ag inactive, DAX1 inh-1 inactive, hcDAF-12 act inactive, DAX1 inh-2 inactive and ssDAF12 agonist inactive.
For O=C(Nc1nc2c(s1)CCCC2)C1COc2ccccc2O1 (stereo not drawn) the results were SMARCA2 activ inactive, hgDAF-12 ag inactive, DAX1 inh-1 inactive, hcDAF-12 act inactive, DAX1 inh-2 4.4 and ssDAF12 agonist inactive.
Screening O=C(NCc1cccnc1)c1ccc2sc([C@@H]3O[C@H](CO)[C@H](O)[C@H](O)[C@H]3O)nc2c1 returned SMARCA2 activ inactive, hgDAF-12 ag inactive, hcDAF-12 act inactive, DAX1 inh-2 inactive and ssDAF12 agonist 0.9.
Screening COC(=O)c1ccc(NC(=O)CN2CCN(CC#N)CC2)cc1 returned SMARCA2 activ inactive, hgDAF-12 ag inactive, DAX1 inh-1 inactive, hcDAF-12 act inactive, DAX1 inh-2 inactive and ssDAF12 agonist inactive.
CCC(NC(=O)CC[C@H]1O[C@@H](n2cc(C)c(=O)[nH]c2=O)C[C@@H]1O)c1ccccc1 (stereo partly drawn) was read as SMARCA2 activ inactive, hgDAF-12 ag inactive, DAX1 inh-1 inactive, hcDAF-12 act inactive, DAX1 inh-2 inactive and ssDAF12 agonist inactive.
Screening Cc1ccc(S(=O)(=O)N(C)C)cc1NC(=S)NNC(=O)C(N)=O returned SMARCA2 activ inactive, hgDAF-12 ag inactive, hcDAF-12 act inactive, DAX1 inh-2 inactive and ssDAF12 agonist inactive.
